Laboratory results from PubChem BioAssay (NCI).
About 79,000 compounds went through this panel and 15% of them were active in at least one assay; those are over-represented in the sample as a whole. Unmarked numbers belong to inactive results. Cut-off read from the data, not from the text of the source: active = growth inhibition above about 70%; inactive = the rest.

Experiment: NCI Yeast Anticancer Drug Screen. Data for the mec2-1 strain (AID 157)
Conditions: S. cerevisiae mec2-1 strain, at 50.0 µM, hits give high values
Procedure: Growth inhibition of yeast strains with defined genetic alterations is measured as a screen for potential anti-cancer activity. Selected strains with alterations in DNA damage repair or cell cycle control were exposed to compounds and growth inhibition was measured relative to vehicle treated controls. The strain used in this assay is mec2-1

SMILES | growth inhibition
Cc1cccc(C)c1N1C(=O)C(=O)C(c2nc3ccccc3s2)C(=Nc2cccc3c(=O)[nH][nH]c(=O)c23)C1=O (stereo not given) | 13.9%
COc1ccc(COCC[C@H](C)OC2OC(CO)C(O)C(O)C2O)cc1 (stereo not given in full) | -8.75%
CCOC(=O)c1nc(SC)sc1NC(=O)c1ccc([N+](=O)[O-])cc1 | -24.8%
O=C1c2ccccc2-c2ccc(-c3ccc4c5c(cccc35)C(=O)c3ccccc3-4)c3cccc1c23 | -27.6%
NS(=O)(=O)c1ccc(NC2(C(=O)O)CCCC2)cc1 | -9.3%
CC(=O)NC(=O)C(C(C)=O)c1ccccc1 (stereo not given) | -0.25%
O=C1CC2c3ccccc3C(O)(CC1=O)c1ccccc12 | 6.7%
CSC(=Nc1ccc([N+](=O)[O-])cc1C#N)NC(=O)c1ccccc1 | -19.9%
CC1OC(c2cccc([N+](=O)[O-])c2)OCC1(C)C (stereo not given) | -19.4%
Cn1c(=O)c(CC(O)C(Cl)(Cl)Cl)nc2ccccc21 (stereo not given) | 23.6%
COCCCNC(=O)C1C(=O)C(=O)N(CCCOC)C1=O (stereo not given) | -3.45%
O=[N+]([O-])/C(Cl)=C(/C(Cl)=C(Cl)Cl)N1CCOCC1 | 4.8%
CCCC1(C)OCC(C)([N+](=O)[O-])CO1 (stereo not given) | -11.2%
CCOC(=O)CCCC(=O)N(CC(=O)OCC)Cc1ccccc1 | 12.1%
O=C1NN(c2ccccc2)CCO1 | -3.2%
CC1=NC2c3c(-c4ccc(Cl)cc4)cn(-c4ccc(C)cc4)c3N=CN2N1 (stereo not given) | -5.9%
CC1=CC(OC2CCCCO2)CC(C)(C)C1 (stereo not given) | -3%
O=C1CN(C=C2C(=O)NC(=O)NC2=O)C(=S)N1 | -23.7%
O=C(CCN1CCCC1)Nc1ccc2sc3ccccc3c(=O)c2n1 | -61.8%
OC12C=CC(CCCC1)O2 (stereo not given) | -6.65%

SMILES | growth inhibition
CO/C=C1/CCc2c(ccc3cc(OC)ccc23)C1=O | -8.75%
Nc1cccc(CNC(=O)COc2ccc(Cl)cc2C(=O)O)c1 | 14%
Cn1cc(Cc2ccc(-c3ccccc3)cc2)c(=O)c(Cc2ccc(-c3ccccc3)cc2)c1 | 6.75%
CC(=O)Nc1ccc(S(=O)(=O)[N-]C2C(=O)c3ccccc3C(=O)C2[n+]2ccccc2)cc1 (stereo not given) | 23.1%
C#C/C=C/CC(OC(C)=O)C1C/C=C\CC(Br)C(CC)O1 (stereo not given) | 16.5%
O=C(OCC1OC=C(OC(=O)c2ccccc2)C1OC(=O)c1ccccc1)c1ccccc1 (stereo not given) | 11.7%
BrC/C(=N\N1CCCCC1)c1ccc(Br)cc1 | -7.95%
CCc1nnc(CC)n1NC(=O)Nc1ccc(C)cc1 | -14.5%
CCCCCC/C=C/CCCCCCCC(=O)O | -25.1%
O=c1c2n[nH]nc2nc2n1CC(c1ccccc1)S2 (stereo not given) | -77%
CCN(CC)c1cc2c(cc1Br)-c1ccccc1C2=O | -2.9%
Cc1ccc(Cl)cc1NC(=O)Nc1cc(Cl)c(Cl)cc1C | 45%
CCCCCO/C=C/CN1CCOCC1 | 15.2%
O=[N+]([O-])c1c(Cl)cc(Cl)c([N+](=O)[O-])c1-c1ccccc1 | 9.1%
CCSCCC(Nc1ncnc2nc[nH]c12)C(=O)O (stereo not given) | 8.75%
Cc1ccc(S(=O)(=O)Nc2ccc3nc(C)oc3c2)cc1 | -18.1%
CCCCCCCCC1CCC(=O)O1 (stereo not given) | 1.8%
N#Cc1ccc2c(c1)Sc1ccccc1N2 | 3.05%
CC(C)(CO)C(O)C(=O)NCCO (stereo not given) | -0.15%
COc1cc(C2c3cc4c(c(OC(=O)c5ccccn5)c3CC3COC(=O)C32)OCO4)cc(OC)c1OC (stereo not given) | 10.1%
